Source: PubChem BioAssay AID488890 (Southern Research Specialized Biocontainment Screening …, 2010)
Values joined by “and” are separate entries in the source; they are usually repeats but may differ in a detail not shown here. Equal values may be shown once. Hit rate of the full screen: of about 320,000 compounds, about 1,300 (0.41%) were called active. Another 3% or so got no clear call; they are omitted. No rule for the calls is given here. Not all results are given here. Measured potencies and affinities stand elsewhere.

Assay: growth inhibition of non-replicating M. tuberculosis (AID 488890);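 also: plate controls were DMSO cells for no effect and high antibiotic wells for full effect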
Conditions: Mycobacterium tuberculosis non-replicating, at 25 µM, stronger effect = higher value
Work on `CCN(CC(=O)Nc1c(F)cccc1F)C(=O)CNC(=O)c1ccc2ccccc2c1` yielded an inhibition of 18.6%.
For `CN(C)S(=O)(=O)c1cccc(C(=O)NC(=S)N(CCC#N)Cc2cccnc2)c1`, the inhibition was 42.5%.
Work on `COCC(=O)N1CCC(Oc2ccc(C(=O)N3CCCCCC3)cc2)CC1` yielded an inhibition of -1.31%.
With `COc1ccc(-c2sc3ccccc3c2-c2ccc(O)cc2)cc1` the inhibition was 17.4%.
`COc1ccc(NC(=O)CN(C)S(=O)(=O)c2ccc3c(c2)CCCN3C(C)=O)cc1` showed an inhibition of -3.38%.
`Cc1onc(C(=O)N2CCC(Cc3ccccc3)CC2)c1[N+](=O)[O-]` showed an inhibition of -6.71%.
With `CCOC(=O)CSc1nc2c(sc(=S)n2-c2ccc(CC)cc2)c(=O)[nH]1` the inhibition was 48.4%.
In the case of `COc1ccc(NC(=O)CNc2ccccc2N2CCCC2=O)cc1S(=O)(=O)N1CCOCC1`, the inhibition is reported as 13.9%.
`Cn1cccc1CC(=O)N/N=C/c1cc([N+](=O)[O-])ccc1Cl` showed an inhibition of 14.2%.
Work on `Cc1[nH][nH]c(=O)c1C(c1ccc(-c2cccc(C(=O)O)c2)o1)c1c(C)[nH][nH]c1=O` yielded an inhibition of -6.98%.
In the case of `COC(=O)c1ccc(-c2ccc(C(c3c(C)[nH][nH]c3=O)c3c(C)[nH][nH]c3=O)o2)cc1`, the inhibition is reported as 36.5%.
`Cc1c(NC(=S)NC(NC(=O)C(C)(C)C)C(Cl)(Cl)Cl)c(=O)n(-c2ccccc2)n1C` (centres undefined) gave an inhibition of 1.72%.
With `O=C1OCC(CO)(CO)N=C1NNc1ccccc1[N+](=O)[O-]` the inhibition was 4.31%.
Work on `Cc1ccc(C(=O)N/N=C/c2ccc(-c3cccc(Cl)c3)o2)cn1` yielded an inhibition of -3.58%.
With `CC1(CC(=O)N/N=C/c2ccc(-c3ccc(Cl)cc3)o2)OCCO1` the inhibition was 69.5%.
Compound `O=C(CN1CCOCC1)N/N=C/c1ccc(-c2cccc(Cl)c2Cl)o1` has an inhibition of 20.1%.
Work on `CCC(=O)N/N=C/c1ccc(-c2ccc([N+](=O)[O-])cc2)o1` yielded an inhibition of 74.5%.
Work on `O=C(CN1CCOCC1)N/N=C/c1ccc(-c2ccc(C(=O)O)cc2)o1` yielded an inhibition of 2.35%.
In the case of `Cc1ccc(C(=O)N/N=C\c2ccc(-c3ccc(Cl)c(Cl)c3)o2)cn1`, the inhibition is reported as 16.6%.
For `CN(C)c1ccc(C(=O)N/N=C/C23CC[C@@H](O)CC2(O)CC[C@@H]2[C@@H]3CCC3(C)C(C4=CC(=O)OC4)CCC23O)cc1` (some centres undefined), the inhibition was -3.55%.
For `CCOC(=O)c1cc(C)n(-n2cnnc2)c1C`, the inhibition was -3.13%.
`COc1ccc2c(c1)nc(SCC(=O)C(C)(C)C)n2C` gave an inhibition of 7.17%.
For `COc1ccc(N=C(C)C2=C(O)c3ccccc3C2=O)cc1`, the inhibition was 21%.
With `N#CC(=NCc1cccnc1)C1=C(O)c2ccccc2C1=O` the inhibition was 16.1%.
Work on `COC(=O)C1=C(C)N(CCCC(=O)O)C(=O)NC1c1ccc(OC)cc1` (centres undefined) yielded an inhibition of -3.65%.
`CCOc1ccc(N2C(=O)CNC2=S)cc1` showed an inhibition of 27.5%.
For `CCOc1ccc(N2CC(=O)N(c3ccc(OCC)cc3)CC2=O)cc1`, the inhibition was 2.08%.
Compound `CN(C(=O)c1ccccc1C(=O)OCC(=O)NCc1cccs1)C1CCCCC1` has an inhibition of -0.2%.
For `O=C(c1ccc(Br)o1)N1CCN(c2ccc(F)cc2)CC1`, the inhibition was 66.9%.
`CN(C)C(=O)c1cccn1-c1ncc(C(F)(F)F)cc1Cl` showed an inhibition of -7.62%.
Compound `O=c1c2ccccc2nc(-c2ccccc2)n1-c1ccccc1O` has an inhibition of 49.7%.
`COc1ccccc1-n1c(-c2ccccc2Br)nc2ccccc2c1=O` gave an inhibition of 5.34%.
`O=C(CCC(=O)N1CCN(c2ccc(F)cc2)CC1)c1ccc(Cl)cc1` showed an inhibition of 37.7%.
Compound `Cc1c(Cl)cccc1NC(=O)C1CCCN(S(C)(=O)=O)C1` (centres undefined) has an inhibition of 1.51%.
`Cc1ccc(S(=O)(=O)N2CCCCC2)cc1NC(=O)COC(=O)C1=COCCO1` gave an inhibition of -3.36%.
In the case of `CC(=O)c1c(O)cc(C(C)C)n(-c2ccccc2)c1=O`, the inhibition is reported as 6.76%.
`C=CCNC(=O)N[C@@H](CCSC)C(=O)OC` gave an inhibition of -9.43%.
In the case of `O=C(COC(=O)c1n[nH]c2ccccc12)NCCc1ccc(Cl)cc1`, the inhibition is reported as 18.4%.
`CCCn1c(CNC(=O)Cc2ccccc2)nc2ccccc21` gave an inhibition of -2.66%.
`Cc1ccccc1NCc1nc2ccccc2n1C` gave an inhibition of 34.2%.
Work on `CCCn1c(CNc2ccc(Br)cc2)nc2ccccc21` yielded an inhibition of 66.1%.
`Cn1c(CNc2ccc(O)cc2)nc2ccccc21` gave an inhibition of 73.1%.
Compound `COc1ccc(S(=O)(=O)N2CCC(C(=O)N3CCCCC3)CC2)cc1` has an inhibition of -4.95%.
In the case of `O=C(CNC(=O)c1cccs1)NCC(=O)OCc1ccccc1Br`, the inhibition is reported as 20.5%.
For `Cc1ccc(S(=O)(=O)Nc2ccc(F)cc2)cc1C(=O)N1CCOCC1`, the inhibition was -12.4%.
With `COC(=O)c1cnn(-c2nc(OC)cc(OC)n2)c1C` the inhibition was -11.5%.
Work on `COc1cc(OC)nc(-n2ncc(OC)c(Br)c2=O)n1` yielded an inhibition of -12%.
In the case of `COc1cc(C(=O)ON=C2C3CC4CC(C3)CC2C4)cc(OC)c1OC`, the inhibition is reported as 46.9%.
Work on `COc1ccc(-c2nc(CSCC(=O)N3CCN(C(=O)c4ccco4)CC3)c(C)o2)cc1OC` yielded an inhibition of -16.5%.
`CCOC(=O)C1(CCOc2ccccc2)CCN(C(=O)CCSC)CC1` gave an inhibition of 10.9%.
Compound `COc1cccc(/C=C2/SC(=S)N(CCC(=O)N3CCOCC3)C2=O)c1` has an inhibition of 46.5%.
`COc1cccc(/C=C2\SC(=S)N(CCCC(=O)N3CCCCC3)C2=O)c1` gave an inhibition of 79%.
Work on `CN1CCN(C(=O)CCN2C(=O)/C(=C/c3ccccc3Cl)SC2=S)CC1` yielded an inhibition of 18.9%.
In the case of `O=C(CCN1C(=O)/C(=C\c2ccccc2Cl)SC1=S)N1CCN(c2ccccc2)CC1`, the inhibition is reported as 73.2%.
`O=C(c1ccco1)N1CCN(C(=O)c2ccc(COc3ccc(Cl)cc3Cl)o2)CC1` showed an inhibition of 11.7%.
Compound `CS(=O)(=O)c1ccc2nc(NC(=O)CN3C(=O)C4CC=CCC4C3=O)sc2c1` (centres undefined) has an inhibition of -9.69%.
For `COC(=O)c1ccc(N2NC(=O)/C(=C/c3cc(OC)c(OC)c(OC)c3)C2=O)cc1`, the inhibition was 13.4%.
For `C=CCn1c(O)c(N=NC(=O)c2ccc3c(c2)OCO3)c2ccccc21`, the inhibition was 11.7%.
Compound `Cc1cc(C)n2nc(CNS(=O)(=O)c3ccc(CC(C)C)cc3)nc2n1` has an inhibition of 7.85%.
With `O=C(NC1CC1)C1CC(=O)N(C2CCCCC2)C1` (centres undefined) the inhibition was -5.51%.
`CC(NC(=O)CSc1nnc(-c2cc3cc(Cl)ccc3o2)n1C)c1ccccc1` (centres undefined) gave an inhibition of 16.7%.
In the case of `CNC(C)C#Cc1ccc2c(=O)c3c(OC)cccc3oc2c1` (centres undefined), the inhibition is reported as 42.6%.
Work on `CNC(C)C#Cc1ccc2oc3cccc(OC)c3c(=O)c2c1` (centres undefined) yielded an inhibition of 57.7%.
Work on `CCOc1ccc(S(=O)(=O)N2CCC(C(=O)N3CCCCCC3)CC2)cc1C` yielded an inhibition of 21.6%.
Work on `O=[N+]([O-])c1ccc(N2CCCCC2)cc1SCCO` yielded an inhibition of 7.65%.
Work on `CC(C)NC(=O)c1ccc(CN2CCc3ccccc3C2)cc1` yielded an inhibition of -40%.
With `CC(=O)Nc1ccc(NC(=O)c2ccc(CN3CCc4ccccc4C3)cc2)cc1` the inhibition was 28.5%.
In the case of `CCOC(=O)C1=C(C)Nc2sc(C(=O)c3ccc(OC)cc3)c(N)c2C1c1ccc(C(=O)OC)cc1` (centres undefined), the inhibition is reported as 26.4%.
Compound `CCCCCC(=O)NC(=S)Nc1cccc(-c2nc3ncccc3o2)c1` has an inhibition of -12.6%.
For `COC(=O)c1ccc(C)c(NC(=O)CSc2nc3[nH]c(=O)cc(O)c3s2)c1`, the inhibition was 11.9%.
Work on `Nc1ccc(C(=O)OCC(=O)N2CCc3ccccc3C2)cc1[N+](=O)[O-]` yielded an inhibition of 39%.
`COc1cccc(C(=O)OCC(=O)N2CCc3ccccc3C2)c1` showed an inhibition of 43.9%.
With `COc1cccc(-c2nc(-c3ccccc3)c(-c3ccccc3)[nH]2)c1OCC(=O)O` the inhibition was 4.59%.
Work on `O=[N+]([O-])c1cc(C(F)(F)F)ccc1NC1CCN(Cc2ccccc2)CC1` yielded an inhibition of 52.5%.
Compound `FC(F)Sc1ccc(-n2c(-c3ccc(Cl)cc3)c[n+]3c2CCC3)cc1` has an inhibition of -0.67%.
With `CCOc1ccc(C(=O)NCc2ccncc2)cc1OCC` the inhibition was -10.7%.
With `NS(=O)(=O)c1ccc(OC(=O)CNC(=O)OCc2ccccc2)cc1` the inhibition was 6.9%.
In the case of `Cc1ccc(S(=O)(=O)N2CCN(C(=O)c3c(-c4ccccc4)noc3C)CC2)cc1C`, the inhibition is reported as 8.79%.
In the case of `O=C(O)COc1ccc(Br)cc1CP(=O)(c1ccccc1)c1ccccc1`, the inhibition is reported as -5.1%.
With `CCOC(=O)c1c(C)nn(-c2ncccc2NC(=O)NC(C)C)c1C` the inhibition was -15.3%.
For `Cc1ccc(-c2cn(-c3ccccc3)c3[n+]2CCCS3)cc1`, the inhibition was 9.74% and -19.1%.
For `c1ccc(-c2cn(-c3ccccc3)c3[n+]2CCCS3)cc1`, the inhibition was -2.11%.
Compound `CCn1cc(C(=O)NC(=S)Nc2ccccc2[N+](=O)[O-])cn1` has an inhibition of 26.2%.
Compound `COCCNC(=O)C(c1ccc(O)cc1)N(Cc1cccs1)C(=O)CCC(=O)Nc1ccccn1` (centres undefined) has an inhibition of 7.81%.
For `CCn1c(SCc2ccc([N+](=O)[O-])cc2)nnc1C(C)NC(=O)c1ccccc1Br` (centres undefined), the inhibition was -7.9%.
In the case of `COc1ccc(CNC(=O)c2cc3c(C)nc4ccccc4c3o2)c(OC)c1`, the inhibition is reported as 31.7%.
Compound `COC(=O)C1CC(c2ccc(Cl)cc2)=NO1` (centres undefined) has an inhibition of 10.9%.
For `O=C(OCC1CC(c2ccccc2)=NO1)c1ccc(Cl)cc1` (centres undefined), the inhibition was 25.9%.
Compound `CC(NS(=O)(=O)c1ccc2c(c1)oc(=O)n2C)c1ccccc1` (centres undefined) has an inhibition of -7.19%.
`CC1Oc2ccccc2N(CC(=O)NC2CCCCC2)C1=O` (centres undefined) showed an inhibition of -12.6%.
In the case of `COc1ccc(S(=O)(=O)N=Nc2c(O)[nH]c3ccccc23)cc1`, the inhibition is reported as 2.14%.
`O=C(Nc1cccc(Br)c1)c1ccc(OC2CSC2)cc1` gave an inhibition of 79.7%.
`O=C(NCCNC(=O)c1cccc(O)c1)c1cccc(O)c1` showed an inhibition of -13.5%.
Compound `CCOC(=O)c1cc2c(C)[nH]c(C)c2cc(C(=O)OCC)c1=O` has an inhibition of -5.61%.
With `CC(Oc1ccc(Cl)cc1Cl)C(=O)Nc1ccc(O)cc1` (centres undefined) the inhibition was -1.96%.
For `CC(=O)Nc1ccc(NC(=O)C(C)Oc2ccc(Cl)cc2Cl)cc1` (centres undefined), the inhibition was 4.67%.
In the case of `CC(=O)c1cnc(Nc2nc(C)c3cc(C)c(C)cc3n2)nc1C`, the inhibition is reported as 16.2%.
`COc1ccc(-c2cc3ccccc3oc2=O)cc1` gave an inhibition of 24.3%.
In the case of `O=c1oc2ccccc2cc1-c1nc(-c2ccccc2)no1`, the inhibition is reported as -0.8%.
Compound `COc1ccc(-c2nc3c(c(SCC(=O)N4CCOCC4)n2)COC(C)(C)C3)cc1` has an inhibition of -3.27%.
`CC1CCCCC1NC(=O)CN1C(=O)NC(C)(c2ccc(OC(F)F)cc2)C1=O` (centres undefined) gave an inhibition of -1.28%.
`CCn1nnnc1NC(=O)c1ccc2ccccc2c1` showed an inhibition of -1.96%.
Compound `CCCn1nnnc1NC(=O)COc1ccc(Cl)c(C)c1` has an inhibition of 74.2%.
`CCCCC(=O)Nc1nnnn1CCC` gave an inhibition of 12.9%.
`CCCn1nnnc1NCc1ccc(Cl)cc1Cl` showed an inhibition of 1.4%.
Work on `CCCn1nnc(NC(=O)c2ccc3ccccc3c2)n1` yielded an inhibition of -1.15%.
`Cc1ccccc1NC(=O)c1ccc2ccccc2c1` gave an inhibition of 40.9%.
`Cc1nnc(NC(=O)c2ccc3ccccc3c2)s1` gave an inhibition of 9.74%.
`CCCn1nnnc1NC(=O)c1cc(Br)ccc1OC` showed an inhibition of 66.1%.
